Source: PubChem (National Center for Advancing Translational Sciences (NCATS))
TGFb inhibitor: TGF-b pathway inhibition; HepG2 CAGA-GFP TGF-b/SMAD3 reporter, GFP fluorescence, 18 h; TGF-beta stimulated, 500 pg/mL final; Potency, µM (series often up to 46.1 µM), without a hit: at the top dose activity, negative = inhibition, hits mostly inhibitors; actives 1.2% (n = 410,000); AID 588855; note: % is set by controls: 0 for no effect and ±100 for the full control effect; nearly all actives have a fitted effect of over 65% in size
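Inhibition of TGF-beta-driven CAGA-GFP reporter expression in HEPG2 cells is measured by cellular GFP fluorescence after 18 h stimulation with 500 pg/mL recombinant TGF-beta in 1% FBS medium at 37 degrees C.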
HepG2 tox: kills HepG2 cells in TGF-b inhibitor counter-screen; HepG2 CAGA-GFP viability, ATP luminescence, 18 h; Potency, µM (series often up to 46.1 µM), inactives show at the top dose activity change, negative = cytotoxicity, usual class: cytotoxic; actives 0.76% (n = 410,000); AID 588856
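CellTiter-Glo luminescence gave cytotoxicity after 18 hours at 37 degrees C. The cells were HepG2 CAGA-GFP in 1% FBS DMEM, stimulated with 500 pg/mL TGF-beta after compound addition. %Activity was normalised to no-cell wells (complete cell-killing) and DMSO (no toxicity), and curves were fitted and classified.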
A549 tox: A549 cytotoxicity, counter-screen for Nrf2 inhibitors; Potency, µM (highest dose often 46 µM), inactives show at the highest dose activity change, negative = cytotoxicity, usual class: inhibitors; A549 ARE-Fluc cells, CellTiter-Fluor viability, 18-24 h; actives 0.16% (n = 390,000); note: % is set by controls: 0 for no effect and ±100 for the full control effect
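Cytotoxicity counterscreen: CellTiter-Fluor fluorescence was measured in A549 ARE_Fluc cells after 18-24 h of compound exposure in a concentration series. The subsequent BugLite luminescent read reports ARE-luciferase activity.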
ATXN viability: cell viability loss in ATXN counter-screen; S2 cells (HEK-293 line with an ATXN2-luciferase reporter) viability, CellTiter-Fluor protease fluorescence, 24 h; Potency, µM (highest dose often 56.7 µM), usual class: cytotoxic; actives 0.49% (n = 400,000); AID 651635; note: nearly all actives have a fitted effect of over 40% in size
Nrf2 block: blocks Nrf2 signaling; A549 ARE-Fluc reporter, luciferase luminescence, 18-24 h; Potency, µM (top dose mostly 46 µM), for the others: at the highest dose activity change, negative = inhibition, actives largely listed as inhibitors; actives 2.1% (n = 360,000); AID 504444; note: % is set by controls: 0 for no effect and ±100 for the full control effect; nearly all actives have a fitted effect of over 60% in size
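Two sequential reads on A549 ARE_Fluc cells exposed to compound for 18-24 h: a CellTiter-Fluor fluorescence read for viability, then a luciferase luminescence read for Nrf2/ARE activity.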
ATXN2 expr inh: inhibitors of ATXN2 expression. HEK-293 ATXN2-luciferase reporter, luminescence, 24 h. Potency, µM (doses to about 57 µM), for inactives: top-dose activity change, negative = inhibition, hits mostly inhibitors. actives 0.72% (n = 360,000). AID 1745845; note: % is set by controls: 0 for no effect and ±100 for the full control effect; nearly all actives have a fitted effect of over 55% in size
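ATXN2-luciferase reporter cells (luciferase flanked by upstream and downstream ATXN2 gene portions) were treated 24 h at 37 °C with compounds at up to 57 uM. SteadyGlo luminescence gave expression; GF-AFC fluorescence gave viability.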
Numbers without * were called inactive; i = inactive; ? = inconclusive; nt = no result given; ! = not active in a repeat; [ ] = another dose, or the depositor's remark. The list is not random: actives were taken first. Their share in the collection is about 3.8%. Calls come from the whole dose curve; as a rule, active = well fitted curve in the direction sought with a large enough effect; inconclusive = small, poorly fitted or top-dose-only effect, or another doubt; inactive = no such curve, though single readings can be large; an effect the other way counts as inactive or inconclusive. Potency is the fitted concentration of half-maximal effect.

SMILES	TGFb inhibitor	HepG2 tox	A549 tox	ATXN viability	Nrf2 block	ATXN2 expr inh
Cc1nnc(N2CCC(C(=O)NCc3cccc(Cl)c3)CC2)c2nn(-c3ccccc3)c(C)c12	11µM*	-73%	-13%	?	nt	?
COc1ccc(NS(=O)(=O)c2csc(C(N)=O)c2)cc1	1%	6%	-8%	i	1%	-15%
N#C/C(=C\c1cccc(NC(=O)c2ccccc2Cl)c1)C(=O)NCCc1ccccc1	?	11µM*	20%	i	10%	-37%
C[C@H](O)[C@@H]1C(=O)N2C(C(=O)O)=C(S[C@@H]3CN[C@H](CNS(N)(=O)=O)C3)[C@@H](C)[C@@H]12	nt	nt	nt	nt	nt	-1%
Cc1ccccc1Cn1c(SCc2ccc(C(=O)N3CCCCC3)cc2)nc2ccncc21	13µM*	-30%	-13%	i	?	-13%
C(=N\NC1=Nc2cccc3cccc1c23)/c1ccccn1	2µM*	1%	?	?	22%	nt
COC(=O)Cn1c(CN2CCN(c3ccc(F)cc3)CC2)nc2c1c(=O)n(C)c(=O)n2C	-21%	-9%	-5%	i	18µM*	-4%
CC1Sc2ccc(C(=O)NCc3ccccn3)cc2NC1=O (stereo not given)	?	-38%	0%	i	-3%	?
CCC(C)Nc1nc(-c2c[nH]c3ccccc23)cs1 (stereo not given)	13µM*	-59%	-13%	?	2%	-11%
COc1cc(/C=C2\CC/C(=C\c3cc(OC)c(O)c(OC)c3)C2=O)cc(OC)c1O	?	-46%	?	nt	16µM*	?
COc1ccc(C2C=C(c3ccc(Br)cc3)Nc3nnnn32)c(OC)c1 (stereo not given)	-1%	-19%	-5%	nt	15µM*	nt
CN(C)c1ccc(-c2ccnc3c2CC(C)(C(=O)NCC2CC2)O3)cc1 (stereo not given)	-30%	-42%	nt	?	nt	-16%
OCC1OC(n2cnc3c(NO)ncnc32)C(O)C1O (stereo not given)	-6%	6%	-3%	nt	19%	nt
COc1ccc(OCc2n(CC(=O)OC3CC(C)CCC3C(C)C)c3ccccc3[n+]2C)cc1 (stereo not given)	?	14µM*	?	?	?	?
NS(=O)(=O)c1ccc(CNC(=S)Nc2ccc(Cl)c(Cl)c2)cc1	-32%	-26%	-11%	i	-4%	-31%
COCC1CCCN(C(=O)c2cc(COc3ccc4ncccc4c3)on2)C1 (stereo not given)	?	-3%	-18%	i	8.2µM*	-15%
CCc1ccc(-n2c(=O)c3sc4ccccc4c3n(CC(=O)N3CCCC3)c2=O)cc1	-10%	11%	-15%	?	-8%	2%
CC(=O)Nc1ccc(NC(=O)CCS(=O)(=O)c2ccc3c(c2)CC(=O)N3C)cc1	-3%	-18%	-1%	i	24%	8%
COc1cc(C(=O)N2CCN(c3ncnc4sc(C)c(C)c34)CC2)cc(OC)c1OC	-13%	-22%	?	i	10µM*	?
COc1ccc(NC(=O)Nc2nnc(N(C)C3CCCCC3)s2)c(OC)c1	11µM*	-104%	-11%	nt	?	nt
Cc1cc([N+](=O)[O-])ccc1NC(=O)CN1C2CCC1CC(NC(=O)NC13CC4CC(CC(C4)C1)C3)C2 (stereo not given)	-21%	-21%	-18%	i	16µM*	-22%
O=[N+]([O-])c1ccc(O)c(-c2cc(C(F)(F)F)nc(-c3ccccc3)n2)c1	?	-42%	8.2µM*	?	?	nt
O=C(NNc1c2ccccc2nc2ccccc12)c1ccc(Cl)cc1	-2%	4%	-18%	?	?	-19%
Cc1ccnc(OC(C(=O)O)C(OCc2ccccc2)(c2ccccc2)c2ccc(C(F)(F)F)cc2)n1 (stereo not given)	?	-73%	-18%	?	10µM*	nt
CCn1c(SCC(=O)N2c3ccccc3Sc3ccccc32)nnc1-c1ccco1	?	-40%	-10%	i	23µM*	-16%
SMILES	TGFb inhibitor	HepG2 tox	A549 tox	ATXN viability	Nrf2 block	ATXN2 expr inh
C/C(=N\NC(=O)COc1cccc(C)c1)c1ccc2ccccc2c1O	5.6µM*	-59%	-12%	i	?	?
COc1cc(CNc2ccc(O)cc2)cc(Br)c1OCc1ccccc1F	?	-39%	15µM*	i	5.2µM*	-25%
COC(=O)c1ccc(COC(=O)[C@@H]2CC(O)CN2S(=O)(=O)c2ccccc2[N+](=O)[O-])cc1 (stereo not given in full)	6%	0%	-1%	i	-13%	-3%
O=C(c1ccc(N2CCCCC2)c([N+](=O)[O-])c1)N1CCOCC1	0%	-2%	7%	i	4%	0%
Clc1ccc(-c2csc3ncnc(Sc4nnnn4-c4ccccc4)c23)cc1	6.3µM*	6.3µM*	nt	nt	nt	nt
CCN(CC)C(=O)c1cc2cc(Br)ccc2oc1=O	-12%	7.1µM*	-2%[1.84 µM]	?	11%	-3%
CCOc1ccc(CCN2C(=O)C(=O)N([C@@H](CC(C)C)CN3CCC[C@H]3CN3C(=O)C(=O)NC[C@@H]3Cc3ccccc3)C[C@@H]2Cc2ccc(O)cc2)cc1	nt	nt	nt	?	nt	0%
Cc1ccc(C(=O)Nc2onc3c2CCCC3)cc1	-18%	-32%	6%	?	?	7.9µM*
O=C(NC1CC1)C1CCN(C2CCN(C(=O)/C=C/c3ccc(F)cc3)CC2)CC1	-3%	4%	3%	i	2%	11%
CC1(C(=O)Nc2ccc(F)cc2F)CCN1C(=O)CCC1CCCC1 (stereo not given)	-25%	-10%	nt	i	nt	0%
CC(Oc1ccc(Br)cc1)C(=O)Nc1nc(-c2ccccn2)cs1 (stereo not given)	?	0%	?	?	16µM*	?
CC1(C)Cc2c(sc(NC(=O)c3ccc(C(=O)c4ccccc4)cc3)c2C(N)=O)C(C)(C)N1	?	18µM*	-15%	?	-8%	25µM*
C(=C\c1nccc2c1[nH]c1ccccc12)/c1ccccc1	?	20µM*	-2%	nt	?	nt
COc1ccc(-c2sc3cc4c(cc3c2-c2ccc(OCCN3CCOCC3)cc2)OCO4)cc1	-4%	-10%	15%	i	-7%	-3%
CC1CCC(NC(=O)COc2ccc(C(=O)c3ccccc3)cc2)CC1 (stereo not given)	-23%	-34%	4%	i	18µM*	-20%
O=C(CCc1nc2ccccc2c(=O)[nH]1)N1CCN(c2ccc(F)cc2)CC1	13%	10%	0%	i	16µM*	-6%
